Assay outcomes from PubChem.
Only some compounds are listed: those with a hit (about 3.7% of all), similar ones and a draw of the others.
tim10-1 inh = tim10-1 yeast growth inhibition; S. cerevisiae tim10-1 ts strain growth, BacTiter-Glo, 24 h; inhibition, % at 20 µM; actives 2.2% (n = 330,000);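 active = inhibition of at least 40%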;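 note: mutant grown at 25 °C; 0% = DMSO wells with yeast and 100% = wells holding no yeast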
Rce1 inh = blocks yeast Ras-converting enzyme. Q03530. yeast membranes, quenched prenylated peptide cleavage fluorescence. calls only. actives 0.27% (n = 290,000). AID 2563;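 active = fall in fluorescence gain of 50% or more versus controls, with final raw signal at or below 3038400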;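 note: plate controls were neutral control wells for no effect and wells lacking membranes for full effect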
Target sequence (Q03530 whole entry, looked up): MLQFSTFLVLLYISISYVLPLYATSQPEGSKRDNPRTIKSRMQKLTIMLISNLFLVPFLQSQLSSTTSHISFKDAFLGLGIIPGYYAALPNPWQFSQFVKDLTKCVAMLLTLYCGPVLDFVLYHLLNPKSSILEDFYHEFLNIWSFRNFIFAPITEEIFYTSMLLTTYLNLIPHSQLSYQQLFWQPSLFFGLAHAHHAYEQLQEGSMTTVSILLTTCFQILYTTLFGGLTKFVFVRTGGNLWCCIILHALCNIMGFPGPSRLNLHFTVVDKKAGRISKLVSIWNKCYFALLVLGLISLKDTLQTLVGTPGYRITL
TIM10 inh = TIM10 yeast growth inhibition; S. cerevisiae TIM10 strain growth, BacTiter-Glo luminescence, 24 h; inhibition, % at 10 µM; actives 1.4% (n = 330,000);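 active = inhibition of 40% or more at the single tested concentration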;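 note: wild-type TIM10 isogenic control strain grown at permissive 25 °C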
PfHsp90 set2 = growth inhibition of yeast expressing Plasmodium Hsp90; actives 0.32% (n = 310,000); S. cerevisiae expressing PfHsp90, BacTiter-Glo ATP, 48 h; yeast lacking PDR1 and PDR3 efflux regulators; inhibition, % at 9.4 µM;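 active = every replicate shows inhibition above about 80%, whatever the replicate mean, limit read from the data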;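 note: 0% = DMSO neutral controls and 100% = 20 µM radicicol positive controls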
tim23-1 inh = tim23-1 yeast growth inhibition. actives 1.3% (n = 330,000). inhibition, % at 20 µM. S. cerevisiae tim23-1 growth, BacTiter-Glo luminescence, 24 h;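 active = growth inhibition of the mutant yeast at or above 50%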;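 note: temperature-sensitive mutant grown at 25 °C; plate controls were DMSO-treated mutant yeast for no effect and medium wells lacking yeast for full effect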
tim10-1 confirm = tim10-1 yeast growth inhibition, confirmed; inhibition, % at 20 µM; actives 56% (n = 7,400); S. cerevisiae tim10-1 ts strain growth, BacTiter-Glo, 24 h; shares compounds with tim10-1 inh;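 active = inhibition of yeast growth at or above a set limit in either of two repeat tests at 20 µM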;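 note: tim10-1 mutant grown at permissive 25 °C to find synthetic lethal compounds; 0% = DMSO yeast wells and 100% = medium wells without yeast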
Starred values were filed as active, the others as inactive; i = inactive; . = no result given.

SMILES	tim10-1 inh	Rce1 inh	TIM10 inh	PfHsp90 set2	tim23-1 inh	tim10-1 confirm
COc1ccc(Cl)cc1CN1CCOCC1	6	i	9	1	12	.
COc1ccc(/C=C/C(=O)CC(O)(c2ccccc2)C(F)(F)F)cc1 (configuration not stated)	47*	i	30	.	40	36*
CSCC[C@H](NC(=O)OC(C)(C)C)C(=O)NCC1CCC(C(=O)N[C@@H](Cc2ccccc2)C(=O)O)CC1 (some centres not stated)	15	i	-21	25	1	.
Cn1cccc1/C=C1\CCC/C(=C\c2cccn2C)C1=O	50*	i	20	.	23	21
Cc1ccc(C(=O)N2CCCC(c3ccc(Cl)cc3)=N2)cc1	31	.	4	-18	29	.
COc1cccc(-c2cc3nc(-c4ccccc4)cc(N4CCC5(CC4)OCCO5)n3n2)c1	-5	i	22	-12	14	.
N/C(CCS(=O)(=O)c1ccc(Cl)cc1)=N\OC(=O)c1ccccc1C(F)(F)F	64*	.	34	-8	35	78*
Cc1ccc(CS(=O)(=O)c2ncc(Cl)c(C(=O)Nc3nnc(C(C)C)s3)n2)cc1	25	i	6	2	18	.
CN(CC(=O)NCC(c1ccco1)N1CCCCC1)S(=O)(=O)c1ccc(Cl)cc1 (configuration not stated)	13	i	6	8	26	.
CC(=O)c1c(C)[nH]c(C(=O)COC(=O)C2(C)CC2(Cl)Cl)c1C (configuration not stated)	5	.	-16	.	23	.
COc1ccc(C(=O)/C=C/C(=O)N(CC(=O)NC2CCCCC2)Cc2ccccc2)c(O)c1	.	i	.	27	.	.
COc1ccc2nc(NC(=O)c3cccc(OCc4c(C)noc4C)c3)sc2c1	12	i	15	.	-9	.
CC1=NN(c2ccccc2)C(=O)/C1=C/c1cn(C)c2ccccc12	1	i	4	8	13	.
COc1ccc2c(CC(=O)Nc3cccc(S(=O)(=O)N4CCOCC4)c3)coc2c1	12	i	12	.	13	.
Cc1cc(/C=C2\Sc3ccccc3N2C)cc(C)[n+]1CC1CCCO1 (configuration not stated)	57*	.	20	-40	23	26
O=C(CCl)Nc1cccc(S(=O)(=O)N2CCCCCC2)c1	41*	i	20	11	48	34*
Clc1ccc(CSc2ncnc3c2ncn3C2CCCCO2)cc1 (configuration not stated)	.	.	.	-2	.	.
Cc1[nH]c(C)c(S(=O)(=O)N2CCN(c3cccc(Cl)c3)CC2)c1C(=O)N1CCCCC1	6	i	3	-23	3	.
O=C(Nc1ccc(Br)cc1Br)c1cccc2c1C(=O)N(C1CCCCC1)C2	42*	i	2	-14	33	9
COc1ccc(OC)c(CNc2ncc(-c3ccc(F)cc3)n2C)c1	0	i	4	-5	2	.
CP(=O)(Nc1cc(Cl)ccc1Cl)c1nc2c(s1)CCCC2 (configuration not stated)	25	i	20	7	23	.
CCOC(=O)C1CCN(c2c([N+](=O)[O-])c(C(Cl)Cl)nn2-c2ccccc2)CC1	30	i	34	-2	43	.
Clc1ccc(-c2nc3cnccn3c2NC2CCCC2)cc1	50*	i	23	-56	30	23
Cc1ccccc1N1CCN(c2ncnc3c2cnn3Cc2ccc(Cl)cc2)CC1	30	i	20	-10	23	.
CN(CC(=O)Nc1ccc(S(=O)(=O)N2CCCC2)cc1)Cc1ccc(Cl)cc1Cl	46*	i	3	7	33	22
SMILES	tim10-1 inh	Rce1 inh	TIM10 inh	PfHsp90 set2	tim23-1 inh	tim10-1 confirm
COc1cccc(-n2cc(-c3ccc(F)cc3)[nH]c2=S)c1	46*	i	26	19	48	14
O=C1OC(c2ccccc2)=C/C1=C/N1CCCCC1	35	i	25	-14	36	.
O=C(N1CCC(n2nc(-c3ccccc3)oc2=O)CC1)C1(c2ccc(Cl)cc2)CC1	53*	i	26	-18	43	2
COc1ccccc1NC(=O)C(=O)Nc1ccc2c(c1)N(C(=O)C1CC1)CCC2	9	i	4	3	15	.
COc1ccc(/C=C/C(=O)NC(=S)NNC(=O)[C@H]2C[C@@H]2c2ccccc2)cc1OC	48*	i	4	-68	1	11
CC(C)CN(CC(C)C)C(=S)Nc1ccc(Cl)cc1	55*	i	37	11	44	47*
COc1ccc(/C=C2\Cc3ccccc3C2=O)cc1OC	.	i	.	1	.	.
C/C(=N\NC(=S)NCc1ccccc1)c1ccc(C(C)(C)C)cc1	42*	i	28	4	38	24
